Among the data in PubChem BioAssay (NCI) are growth values, retold here.

Test systems include RPMI-8226 leukemia; OVCAR-8 ovarian; OVCAR-5 ovarian; OVCAR-4 ovarian; SK-OV-3 ovarian; IGROV1 ovarian; OVCAR-3 ovarian; HS 578T breast; NCI/ADR-RES ovarian; MDA-MB-435 melanoma; SW-620 colon; MCF7 breast; HCT-116 colon; HCC-2998 colon; KM12 colon; T-47D breast; BT-549 breast.
Experiment in all cases: NCI-60 one-dose screen, 48 h (100 = growth as untreated, 0 = no growth, -100 = all killed)
Conditions in all cases: 10 µM unless noted

Compounds without any hit were thinned out: in the full panel of roughly 83,000, 20% have a hit.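 A percent growth of 40 corresponds to 60% growth inhibition; 0 means no net growth; -100 means all cells died. Active threshold: below 10.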 Values without a mark were called inactive. Activity calls are given as the source filed them.

For the compound `O=C(Nc1cccc(Cn2c(=O)[nH]c3ccc(Oc4ncccn4)cc3c2=O)c1)c1ccc(Cl)cc1`, the growth in the assay with RPMI-8226 leukemia is 25.5%; in the assay on OVCAR-8 ovarian it was 31.8%; with OVCAR-5 ovarian it was 99%; with OVCAR-4 ovarian, 31.5%; in the assay on SK-OV-3 ovarian, 66%; in the assay with IGROV1 ovarian, 66.9%. The growth was 65.1% in the assay on OVCAR-3 ovarian; 49.2% in the assay on HS 578T breast; 71.2% with NCI/ADR-RES ovarian; 43% in the assay on MDA-MB-435 melanoma; 71.5% in the assay with SW-620 colon; 28% in the assay on MCF7 breast. In addition, the growth in the assay with HCT-116 colon is 39.2%; with HCC-2998 colon, 81.7%; in the assay with KM12 colon it was 15.3%.
As to `C=C(NC(=O)[C@H](C(C)C)N(C)c1cccc2[nH]ccc12)C(=O)OC`, the growth with RPMI-8226 leukemia was 6.33% (active); in the assay on OVCAR-8 ovarian it was 102%; with OVCAR-5 ovarian, 101%; in the assay with OVCAR-4 ovarian, 103%; in the assay on SK-OV-3 ovarian, 101%; in the assay on IGROV1 ovarian, 111%. Moreover, the growth is 103% in the assay with OVCAR-3 ovarian; 108% in the assay with NCI/ADR-RES ovarian; 95.4% in the assay with T-47D breast; 95.3% with BT-549 breast; 102% in the assay with MDA-MB-435 melanoma; 110% with SW-620 colon. The growth in the assay on MCF7 breast was 99.6%; in the assay with HCT-116 colon, 94.1%; in the assay on HCC-2998 colon, 113%; in the assay on KM12 colon, 109%.
With `CCCCCN1CCN(C(CC(=O)c2ccccc2)C(=O)c2ccccc2)CC1` (stereo not given), the growth with RPMI-8226 leukemia was 12.6%; in the assay on OVCAR-8 ovarian, 101%; in the assay with OVCAR-5 ovarian, 110%; with OVCAR-4 ovarian, 107%; with SK-OV-3 ovarian, 102%; in the assay with IGROV1 ovarian it was 57.8%. Besides, the growth was 55.3% in the assay with OVCAR-3 ovarian; 99% in the assay on NCI/ADR-RES ovarian; 96.2% in the assay on BT-549 breast; 95.5% in the assay on MDA-MB-435 melanoma; -100% (active) in the assay on SW-620 colon; 77.4% with HCT-116 colon. In addition, the values for the growth with HCC-2998 colon and in the assay on KM12 colon were 106% and 102%, respectively.
For `Br/C(=N\Nc1nn[nH]n1)c1ccccc1`, the growth in the assay on RPMI-8226 leukemia is 102%; in the assay on OVCAR-8 ovarian, 103%; in the assay with OVCAR-5 ovarian, 102%; with OVCAR-4 ovarian, 107%; in the assay on SK-OV-3 ovarian, 98.6%; with IGROV1 ovarian it was 111%. Also, the growth is 120% in the assay with OVCAR-3 ovarian; 100% in the assay with NCI/ADR-RES ovarian; 99% with BT-549 breast; 111% in the assay with MDA-MB-435 melanoma; 95.3% in the assay on MCF7 breast; 104% in the assay on HCT-116 colon. In addition, the figures for the growth in the assay with HCC-2998 colon and in the assay with KM12 colon were 118% and 114%, respectively.
With `C[n+]1c2ccccc2c(Nc2ccc(NS(=O)(=O)CCCCN=C(N)N)cc2)c2ccc(N)cc21`, the growth with RPMI-8226 leukemia was 48.6%; with OVCAR-8 ovarian, 54.4%; in the assay with OVCAR-5 ovarian, 71.9%; with OVCAR-4 ovarian, 72.9%; in the assay on SK-OV-3 ovarian, 51%; in the assay with OVCAR-3 ovarian, 68.5%. Besides, the growth in the assay on HS 578T breast is 34.5%; in the assay on NCI/ADR-RES ovarian, 97.5%; in the assay with T-47D breast, 21.9%; with BT-549 breast, 88.7%; with MDA-MB-435 melanoma, 87.8%; in the assay on SW-620 colon, 59.1%. Further, the results for the growth with MCF7 breast, in the assay on HCT-116 colon and in the assay on KM12 colon were 19.7%, 37.3% and 42.3%, respectively.
`CN1CCN(Cc2ccc(NC(=O)c3ccc(C#Cc4c(N)ncc5ccc(F)cc45)cc3)cc2C(F)(F)F)CC1`: the growth is -43.3% (active) in the assay with RPMI-8226 leukemia; -28.4% (active) in the assay on OVCAR-8 ovarian; -52.8% (active) in the assay with OVCAR-5 ovarian; -19.9% (active) in the assay on OVCAR-4 ovarian; 64% with SK-OV-3 ovarian; -50.6% (active) in the assay on IGROV1 ovarian. Further, the growth is -25.9% (active) in the assay on OVCAR-3 ovarian; 29.9% in the assay with HS 578T breast; -12.3% (active) with NCI/ADR-RES ovarian; 27.7% with BT-549 breast; -92% (active) in the assay with MDA-MB-435 melanoma; -77.3% (active) in the assay on MCF7 breast. Moreover, the growth is -95.4% (active) in the assay on HCT-116 colon, -82.9% (active) in the assay with HCC-2998 colon and -75.5% (active) in the assay with KM12 colon.
Turning to `O=C1C=C(OCC=C(C(F)(F)F)C(F)(F)F)c2ccccc2C1=O`, the growth in the assay with RPMI-8226 leukemia was -38.7% (active); with OVCAR-8 ovarian it was -22.8% (active); with OVCAR-5 ovarian, 96.3%; in the assay with OVCAR-4 ovarian, -7.2% (active); in the assay on SK-OV-3 ovarian, 59.8%; with IGROV1 ovarian it was -12.4% (active). The growth in the assay on OVCAR-3 ovarian was -19.9% (active); with NCI/ADR-RES ovarian, 28.6%; in the assay on T-47D breast, -68.9% (active); in the assay on BT-549 breast, 39%; in the assay with MDA-MB-435 melanoma, -40.2% (active); in the assay on SW-620 colon it was -34.9% (active). The growth in the assay with MCF7 breast is -76.8% (active); with HCT-116 colon, -33.3% (active); with HCC-2998 colon, -12.1% (active); with KM12 colon, 43.3%.
As for `O=C(Nc1cccc(Cn2c(=O)[nH]c3ccc(Oc4ncccn4)cc3c2=O)c1)c1cc(Cl)cc(Cl)c1`, the growth in the assay with RPMI-8226 leukemia is 60.9%; in the assay with OVCAR-8 ovarian, 51.4%; in the assay on OVCAR-5 ovarian, 70%; in the assay with OVCAR-4 ovarian, 41.5%; in the assay on SK-OV-3 ovarian it was 66.5%; in the assay with IGROV1 ovarian, 49%. Also, the growth is 81.2% with OVCAR-3 ovarian; 56.7% in the assay with HS 578T breast; 86.3% with NCI/ADR-RES ovarian; -3.71% (active) in the assay on BT-549 breast; 67.3% in the assay with MDA-MB-435 melanoma; 89.5% with SW-620 colon. Also, the growth with MCF7 breast is 64%; in the assay on HCT-116 colon it was 59.9%; in the assay with HCC-2998 colon, 85.6%; in the assay on KM12 colon it was 40.6%.
Turning to `COc1cc2cc3cc4cc(OC)c(OC)cc4c(C)[n+]3cc2cc1OC` (tested in a mixture with another compound), the growth in the assay on RPMI-8226 leukemia is 43%; in the assay on OVCAR-8 ovarian, 76.2%; in the assay with OVCAR-5 ovarian it was 104%; with SK-OV-3 ovarian, 107%; with OVCAR-3 ovarian, 65.9%; in the assay with HS 578T breast it was 90.1%. The growth with NCI/ADR-RES ovarian was 93.1%; in the assay with T-47D breast, 91.7%; in the assay on BT-549 breast it was 85.5%; in the assay with MDA-MB-435 melanoma it was 71%; in the assay on SW-620 colon it was 83.2%; in the assay with MCF7 breast it was 67.6%. Moreover, the values for the growth in the assay with HCC-2998 colon and in the assay with KM12 colon were 102% and 80.4%, respectively.
On to `COc1cc(-c2nc(/C=C3/C(=O)Nc4ccccc43)c3ccccn23)cc(OC)c1OC`, for which the growth in the assay on OVCAR-8 ovarian is 32.8%; in the assay with OVCAR-5 ovarian it was 82.9%; in the assay on OVCAR-4 ovarian, 76.4%; in the assay with SK-OV-3 ovarian, 74.2%; in the assay with IGROV1 ovarian, 51.6%; in the assay on OVCAR-3 ovarian, -8.37% (active). Moreover, the growth in the assay on HS 578T breast is 76.9%; in the assay on NCI/ADR-RES ovarian, 47.2%; with T-47D breast, 53.7%; in the assay with MDA-MB-435 melanoma it was 55.6%; with SW-620 colon, 88.7%; with MCF7 breast, 40.1%. Also, the results for the growth with HCT-116 colon, with HCC-2998 colon and with KM12 colon were 67.2%, 78.1% and 47.6%, respectively.
